PubChem BioAssay (NCATS)
Records with an inconclusive call do not appear. The source made the active and inactive calls. Unless noted, calls come from the whole dose curve; as a rule, active = well fitted curve in either direction with a large enough effect (not every such curve was filed as active); inconclusive = small, poorly fitted or top-dose-only effect, or another doubt; inactive = flat fitted curve, though single readings scatter.

Key:
[1] = target: Lysosomal acid glucosylceramidase (Homo sapiens) (UniProt P04062); assay: Glucocerebrosidase-p2 (AID 348; in the data active = potency below about 10 µM; note: potency is the fitted concentration of half-maximal effect); settings: purified GBA, blue fluorogenic substrate, 40 min
In short: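 Compounds titrated from 0.6 nM upwards against 0.2 nM enzyme in pH 5.9 citric acid/KH2PO4, taurocholate, tween-20; blue fluorogenic substrate 80 uM, 40 min room temperature, stopped and read Ex 365/Em 440 for AC50.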

[2] = AP1 Signaling Pathway (AID 357); settings: ME-180 AP-1-bla reporter, EGF-induced, beta-lactamase ratio, 5 h; at 7.69 µM (top of the series) unless noted;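 note: ME-180 reporter cells stimulated with EGF at its EC50 level; % is set by controls: 0 for no effect and ±100 for the full control effect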
In short: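 In this screen, ME-180 cells in Opti-MEM with 0.5% dialyzed FBS received EC50 EGF and compound titrations for 5 h. AP-1 reporter beta-lactamase was detected via CCF4 ratio, giving AC50 for positive and negative modulators.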

[3] = target: Cytochrome P450 1A2 (Homo sapiens) (UniProt P05177); assay: p450-cyp1a2 (AID 410; calls by dose curve; note: potency is the fitted concentration of half-maximal effect;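 for activity change, negative = inhibition: -100% = full effect of reference inhibitor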); settings: recombinant CYP1A2, luciferin-ME demethylation, luminescence; series mostly up to 57 µM
In short: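 Luminescent readout of luciferin formed from Luciferin-ME by human CYP1A2; data normalized against complete inhibition by 57 uM furafylline. Enzyme 20nM, substrate 100uM at Km, 100mM KPO4 buffer, 60 min reaction at room temperature.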

[4] = NFAT Signaling Pathway (AID 444); settings: Jurkat NFAT-bla M1, carbachol, beta-lactamase ratio, 5 h; at 7.69 µM (top of the series) unless noted;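 note: carbachol stimulus at about its EC50 of 1 µM final; % is set by controls: 0 for no effect and ±100 for the full control effect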
In short: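 Jurkat cells carrying an NFAT-driven β-lactamase reporter and co-transfected muscarinic M1 receptor were treated with compound plus carbachol (1 uM final, an EC50 level) for 5 h at 37 °C. CCF4 loading followed for 1 h at RT; 460/530 nm ratio gave %activity.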

[5] = Stat Signaling Pathway (AID 446); settings: ME-180 SIE beta-lactamase reporter, IL-6 stimulated, 5 h; at 7.69 µM (top of the series) unless noted;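 note: ME-180 cervical cancer cells given 40 pM IL-6 alongside compound; SIE-controlled beta-lactamase reporter measured as 460/530 nm FRET emission ratio; % is set by controls: 0 for no effect and ±100 for the full control effect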
In short: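 Screening format detects activators and inhibitors alike: ME-180 SIE-bla cells stimulated at 40 pM IL-6 for 5 hrs with compound, then dual-emission beta-lactamase read at 405 nm excitation.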

[6] = target: Glucocorticoid receptor (Homo sapiens) (UniProt P04150); assay: GR-EFC Redistribution (AID 451; calls by dose curve; note: potency is the fitted concentration of half-maximal effect); settings: CHO-K1 GR-EFC translocation, beta-gal luminescence, 2 h
In short: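 CHO-K1 cells stably expressing nuclear-localized β-gal enzyme acceptor and GR fused C-terminally to the enzyme donor fragment; ligand-driven nuclear translocation restores β-gal by complementation. Compounds titrated up to 46 uM final, 2 h at 37 °C; luminescence read.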

[7] = target: Mitogen-activated protein kinase 10 (Mus musculus) (UniProt Q61831); assay: JNK3 AlphaScreen Assay (AID 530); settings: JNK3 lysate, c-Jun phosphorylation; series mostly up to 57.1 µM;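 note: kinase came from lysate of stimulated human HepG2 cells; signal reports phosphorylation of biotinylated GST-cJun 1-79 at Ser73 with 10 µM ATP; % is set by controls: 0 for no effect and ±100 for the full control effect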
In short: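 Inhibitors reduce antibody binding to phosphorylated biotin-cJun, lowering AlphaScreen luminescence. Lysates from HepG2 cells pre-activated by IL-1beta plus TNF-alpha supplied JNK3; compounds were titrated.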

[8] = target: 3',5'-cyclic-AMP phosphodiesterase 4B (Homo sapiens) (UniProt Q07343); assay: qHTS Assay for Inhibitors of PDE-IV (AID 607; active = well fitted activation curve with a large enough effect in the main read-out, with a control signal flat, not every such curve was filed as active; note: % of control where 0% means no effect); settings: HEK293 ACTOne CNG channel cells, membrane potential fluorescence; series mostly up to 22.9 µM
In short: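 The readout is membrane depolarisation from a cAMP-sensing CNG channel, detected with a potential dye at ex 535/em 590. Cells were HEK293-derived (endogenous PDE-IV) at 1000 cells/well, titrated up to 22.9 uM final.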

[9] = target: Cytochrome P450 2C9 (Homo sapiens) (UniProt P11712); assay: qHTS Assay for Inhibitors and Substrates of Cytochrome P450 2C9 (AID 883; active = well fitted curve in the direction sought with a large enough effect; an effect the other way counts as inactive or inconclusive; note: nearly all actives have a fitted effect of over 60% in size; note: potency is the fitted concentration of half-maximal effect); settings: recombinant CYP2C9, luciferin-H luminescence, 60 min; series mostly up to 57.1 µM
In short: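 CYP2C9 deoxyluciferin hydroxylation, 37C, 60 min with NADPH regeneration; 10nM enzyme, 100uM Luciferin-H (KM). Glo detection reagent stopped reaction; luminescence normalized to sulphaphenazole (57uM) full inhibition.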

[10] = target: Cytochrome P450 2C19 (Homo sapiens) (UniProt P33261); assay: qHTS Assay for Inhibitors and Substrates of Cytochrome P450 2C19 (AID 899; active = well fitted curve in the direction sought with a large enough effect; an effect the other way counts as inactive or inconclusive; note: nearly all actives have a fitted effect of over 60% in size; note: potency is the fitted concentration of half-maximal effect); settings: recombinant CYP2C19, luciferin-H EGE luminescence; series mostly up to 57.1 µM
In short: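 In 50mM KPO4, the reaction held 5nM enzyme and KM-level (10uM) Luciferin-H EGE; it ran 60 min at 37C after NADPH regeneration and a 10 min compound preincubation. Luminescence values were scaled to 57uM ketoconazole as complete inhibition.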

[11] = qHTS Assay for Lipid Storage Modulators (AID 1519; calls by dose curve); settings: Drosophila S3 cells, BODIPY lipid droplet/cell ratio, laser cytometry, cells loaded with oleic acid; for activity change, negative = inhibition: at 57.5 µM (top of the series)
In short: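 Cells seeded at 5,000 per well were treated with compounds over a concentration series and loaded with oleic acid (400 uM, as added). Lipid droplet fluorescence (488 nm excitation, 500-530 nm channel) was read by laser-scanning cytometry and normalized to 20 uM Triacsin C.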

[12] = Primary qHTS for small molecule stabilizers of the endoplasmic reticulum resident proteome: Secreted ER Calcium Modulated Protein (SERCaMP) assay (AID 1508630; active = well fitted curve in the direction sought with a large enough effect; an effect the other way counts as inactive or inconclusive; note: % is set by controls: 0 for no effect and ±100 for the full control effect); settings: SH-SY5Y GLuc-SERCaMP (Gaussia luciferase released on ER calcium loss) secretion, thapsigargin, luminescence; series mostly up to 38.4 µM
In short: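 GLuc-SERCaMP-expressing SH-SY5Y cells, pretreated 16 h with compound, are challenged with thapsigargin to empty ER calcium stores; after 4 h, coelenterazine is added directly to the medium and luminescence is imaged.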

[13] = target: Cytochrome P450 3A4 (Homo sapiens) (UniProt P08684); assay: qHTS Assay for Activators of Cytochrome P450 3A4 (AID 885; active = well fitted curve in the direction sought with a large enough effect; an effect the other way counts as inactive or inconclusive; note: nearly all actives have a fitted effect of over 65% in size; note: potency is the fitted concentration of half-maximal effect); settings: recombinant CYP3A4, Luciferin-PPXE luminescence, 60 min; series mostly up to 57.1 µM
In short: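 Steps: enzyme/substrate mix dispensed; compound added, 10 min RT; NADPH regeneration solution added, 60 min RT; luciferin detection buffer stops reaction; 20 min later luminescence measured.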

[14] = target: Cytochrome P450 3A4 (Homo sapiens) (UniProt P08684); assay: qHTS Assay for Inhibitors and Substrates of Cytochrome P450 3A4 (AID 884; active = well fitted curve in the direction sought with a large enough effect; an effect the other way counts as inactive or inconclusive; note: nearly all actives have a fitted effect of over 50% in size; note: potency is the fitted concentration of half-maximal effect); settings: recombinant CYP3A4, Luciferin-PPXE luminescence; series mostly up to 57.1 µM
In short: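 20 nM human CYP3A4 with 25 uM Luciferin-PPXE (at KM) in 200 mM KPO4, preincubated 10 min with compound; NADPH regeneration started a 60 min RT reaction. Luciferin detected by luminescence, normalized to 57 uM ketoconazole as full inhibition.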

[15] = qHTS Assay for Identification of Small Molecule Agonists for Hypoxia Response Element Signaling Pathway (AID 914; active = well fitted activation curve with a large enough effect in the signal ratio, with a control signal flat, not every such curve was filed as active; the % refers to the signal ratio; note: % of control where 0% means no effect); settings: ME-180 (cervical carcinoma) HRE-bla reporter, beta-lactamase ratio, CoCl2, 17 h; activation: stronger effect = higher value
In short: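 Compounds in a titration series were added to ME-180 reporter cells alongside an EC50 level of CoCl2. After 17 hours, beta-lactamase activity was read as the 460nm/530nm emission ratio of CCF4, giving AC50 values.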

[16] = measured here: cell count channel max response
[17] = measured here: lipid channel max response

Cytochrome P450 3A4 (Homo sapiens), sequence (P08684 whole entry, looked up): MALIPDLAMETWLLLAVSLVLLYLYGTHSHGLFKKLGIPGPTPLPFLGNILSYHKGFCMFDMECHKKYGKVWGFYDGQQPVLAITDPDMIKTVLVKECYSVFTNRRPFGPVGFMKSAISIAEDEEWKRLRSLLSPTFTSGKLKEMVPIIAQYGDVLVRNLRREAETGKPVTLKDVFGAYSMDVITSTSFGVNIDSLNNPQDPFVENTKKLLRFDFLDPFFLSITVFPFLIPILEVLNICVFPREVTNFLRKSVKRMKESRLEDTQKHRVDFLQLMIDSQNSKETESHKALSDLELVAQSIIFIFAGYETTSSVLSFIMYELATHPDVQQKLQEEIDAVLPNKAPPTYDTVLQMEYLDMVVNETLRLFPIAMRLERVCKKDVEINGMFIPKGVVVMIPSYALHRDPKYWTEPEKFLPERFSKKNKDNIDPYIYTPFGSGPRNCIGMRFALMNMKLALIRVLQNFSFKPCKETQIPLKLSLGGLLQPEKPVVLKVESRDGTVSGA
Cytochrome P450 2C19 (Homo sapiens), sequence (P33261 whole entry, looked up): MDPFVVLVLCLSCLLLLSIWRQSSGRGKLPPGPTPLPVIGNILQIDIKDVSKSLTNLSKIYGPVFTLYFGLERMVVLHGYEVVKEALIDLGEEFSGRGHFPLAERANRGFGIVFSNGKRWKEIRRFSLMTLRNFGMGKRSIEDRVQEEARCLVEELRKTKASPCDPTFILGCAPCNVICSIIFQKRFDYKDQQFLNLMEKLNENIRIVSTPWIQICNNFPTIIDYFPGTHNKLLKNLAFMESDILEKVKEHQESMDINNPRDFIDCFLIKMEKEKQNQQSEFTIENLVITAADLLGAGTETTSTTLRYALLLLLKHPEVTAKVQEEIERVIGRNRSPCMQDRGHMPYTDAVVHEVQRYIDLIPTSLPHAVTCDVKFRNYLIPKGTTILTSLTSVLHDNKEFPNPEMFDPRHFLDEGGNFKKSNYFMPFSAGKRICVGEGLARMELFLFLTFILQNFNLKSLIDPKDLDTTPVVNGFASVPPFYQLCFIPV
Glucocorticoid receptor (Homo sapiens), sequence (P04150 whole entry, looked up, the tested form may be a part): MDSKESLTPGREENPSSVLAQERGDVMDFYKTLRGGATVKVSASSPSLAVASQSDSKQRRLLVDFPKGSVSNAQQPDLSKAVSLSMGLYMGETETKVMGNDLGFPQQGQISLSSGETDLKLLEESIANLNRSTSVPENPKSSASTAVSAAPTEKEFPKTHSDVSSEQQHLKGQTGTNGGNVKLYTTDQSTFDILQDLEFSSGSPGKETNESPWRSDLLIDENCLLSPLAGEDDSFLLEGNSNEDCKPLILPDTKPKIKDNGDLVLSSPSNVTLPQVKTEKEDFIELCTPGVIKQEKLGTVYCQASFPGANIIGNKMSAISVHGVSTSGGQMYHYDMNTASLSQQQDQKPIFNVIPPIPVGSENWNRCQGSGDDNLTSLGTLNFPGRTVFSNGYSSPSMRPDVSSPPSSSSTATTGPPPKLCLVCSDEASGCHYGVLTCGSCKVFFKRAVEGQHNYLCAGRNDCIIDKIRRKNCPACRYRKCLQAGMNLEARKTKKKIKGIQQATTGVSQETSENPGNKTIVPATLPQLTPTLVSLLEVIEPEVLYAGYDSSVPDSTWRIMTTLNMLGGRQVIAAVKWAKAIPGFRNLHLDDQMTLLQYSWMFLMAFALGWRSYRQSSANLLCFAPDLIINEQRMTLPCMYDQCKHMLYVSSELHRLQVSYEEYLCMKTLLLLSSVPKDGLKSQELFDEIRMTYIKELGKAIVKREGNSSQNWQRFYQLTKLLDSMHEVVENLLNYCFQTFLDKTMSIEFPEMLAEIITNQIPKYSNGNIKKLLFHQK
Cytochrome P450 1A2 (Homo sapiens), sequence (P05177 whole entry, looked up): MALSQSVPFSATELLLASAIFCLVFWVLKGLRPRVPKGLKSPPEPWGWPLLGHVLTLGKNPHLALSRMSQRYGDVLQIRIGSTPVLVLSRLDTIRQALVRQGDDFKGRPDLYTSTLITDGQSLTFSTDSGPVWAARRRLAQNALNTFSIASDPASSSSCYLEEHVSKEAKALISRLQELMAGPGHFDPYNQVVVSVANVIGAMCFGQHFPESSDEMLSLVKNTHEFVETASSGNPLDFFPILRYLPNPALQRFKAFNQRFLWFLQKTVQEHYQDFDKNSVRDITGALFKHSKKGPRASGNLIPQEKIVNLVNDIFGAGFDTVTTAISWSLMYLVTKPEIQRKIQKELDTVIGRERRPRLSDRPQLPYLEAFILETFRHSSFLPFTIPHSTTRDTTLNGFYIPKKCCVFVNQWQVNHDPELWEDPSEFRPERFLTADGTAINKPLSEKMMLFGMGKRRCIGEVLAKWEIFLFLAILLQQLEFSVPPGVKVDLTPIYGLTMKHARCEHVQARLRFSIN
Lysosomal acid glucosylceramidase (Homo sapiens), sequence (P04062 whole entry, looked up): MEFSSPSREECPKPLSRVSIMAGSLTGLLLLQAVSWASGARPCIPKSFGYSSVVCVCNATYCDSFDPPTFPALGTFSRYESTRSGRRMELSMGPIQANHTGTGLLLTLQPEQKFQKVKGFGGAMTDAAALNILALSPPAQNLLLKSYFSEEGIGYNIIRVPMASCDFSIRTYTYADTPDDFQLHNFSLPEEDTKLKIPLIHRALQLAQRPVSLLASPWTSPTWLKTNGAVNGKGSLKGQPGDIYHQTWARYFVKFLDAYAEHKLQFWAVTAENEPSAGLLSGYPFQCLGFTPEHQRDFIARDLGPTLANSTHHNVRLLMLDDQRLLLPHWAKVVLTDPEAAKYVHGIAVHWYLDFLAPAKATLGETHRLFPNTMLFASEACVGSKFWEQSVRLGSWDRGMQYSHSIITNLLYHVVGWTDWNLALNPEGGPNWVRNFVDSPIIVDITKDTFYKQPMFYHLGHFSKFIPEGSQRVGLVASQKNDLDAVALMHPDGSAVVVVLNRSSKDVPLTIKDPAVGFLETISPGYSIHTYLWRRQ
3',5'-cyclic-AMP phosphodiesterase 4B (Homo sapiens), sequence (Q07343 whole entry, looked up): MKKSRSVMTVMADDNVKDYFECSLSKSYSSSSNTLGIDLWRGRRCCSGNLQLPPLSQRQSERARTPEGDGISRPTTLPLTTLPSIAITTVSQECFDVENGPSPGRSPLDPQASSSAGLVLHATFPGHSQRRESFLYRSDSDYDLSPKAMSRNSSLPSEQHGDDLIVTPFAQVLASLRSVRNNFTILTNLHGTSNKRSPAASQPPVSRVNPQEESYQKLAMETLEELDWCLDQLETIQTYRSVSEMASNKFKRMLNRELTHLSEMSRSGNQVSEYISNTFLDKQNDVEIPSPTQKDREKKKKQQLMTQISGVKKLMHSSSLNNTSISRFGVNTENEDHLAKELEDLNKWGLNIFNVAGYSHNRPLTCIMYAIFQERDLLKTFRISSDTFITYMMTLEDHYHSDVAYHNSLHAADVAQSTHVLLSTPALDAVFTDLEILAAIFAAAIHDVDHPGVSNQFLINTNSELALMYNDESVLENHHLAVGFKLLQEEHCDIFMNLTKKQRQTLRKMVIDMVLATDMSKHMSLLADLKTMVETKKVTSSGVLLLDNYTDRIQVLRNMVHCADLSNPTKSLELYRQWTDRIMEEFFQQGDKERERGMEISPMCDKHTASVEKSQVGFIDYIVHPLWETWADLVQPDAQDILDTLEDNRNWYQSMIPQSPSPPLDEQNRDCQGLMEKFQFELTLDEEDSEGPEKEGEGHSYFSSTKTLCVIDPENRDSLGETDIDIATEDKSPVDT
Cytochrome P450 2C9 (Homo sapiens), sequence (P11712 whole entry, looked up): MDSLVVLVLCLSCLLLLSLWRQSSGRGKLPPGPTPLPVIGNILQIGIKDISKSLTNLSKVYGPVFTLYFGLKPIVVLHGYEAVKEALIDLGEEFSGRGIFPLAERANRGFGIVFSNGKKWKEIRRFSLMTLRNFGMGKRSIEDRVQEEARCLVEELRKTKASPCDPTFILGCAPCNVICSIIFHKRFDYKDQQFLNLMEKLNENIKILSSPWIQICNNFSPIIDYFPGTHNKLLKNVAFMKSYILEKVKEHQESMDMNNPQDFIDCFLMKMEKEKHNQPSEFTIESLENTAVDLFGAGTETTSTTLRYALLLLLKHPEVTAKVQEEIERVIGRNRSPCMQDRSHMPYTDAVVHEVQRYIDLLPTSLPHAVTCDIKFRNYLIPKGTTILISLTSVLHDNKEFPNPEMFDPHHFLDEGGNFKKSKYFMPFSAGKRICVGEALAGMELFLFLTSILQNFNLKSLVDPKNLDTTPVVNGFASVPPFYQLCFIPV

CS(=O)(=O)N1CCC2(CCN(c3cccc(-c4ccccc4)c3)CC2)CC1
19.1%: max response [11, 16]
inactive: Potency [1] > 11.4 µM | activity change, negative = inhibition [2] -1.25% | Potency [3] | activity change, negative = inhibition [4] 10.1% | activity, negative = inhibition [5] -21% | Potency [6] > 46 µM | outcome [7] | Potency [8] | Potency [9] | Potency [10] | activity change, negative = inhibition [11] -1.6% | Potency [12]
18.7%: max response [11, 17]

O=C(Nc1ccccc1)N1CCCC2(CCN(C(=O)c3ccco3)CC2)C1
inactive: Potency [1] > 11.4 µM | activity change, negative = inhibition [2] -8.89% | activity change, negative = inhibition [4] -7.1% | activity, negative = inhibition [5] -4.1% | Potency [6] > 46 µM | outcome [7] | Potency [8] | Potency [13] | activity change, negative = inhibition [11] 4.55% | Potency [12]
12%: max response [11, 16]
active: Potency [3] 20 µM
20.3%: max response [11, 17]

O=C(c1ccco1)N1CCC2(CC1)CN(c1ccc(-c3ccccc3)cc1)C2
-11.7%: max response [11, 17]
-15.3%: max response [11, 16]
inactive: Potency [1] > 11.4 µM | activity change, negative = inhibition [2] -23.8% | activity change, negative = inhibition [4] -4.82% | activity, negative = inhibition [5] -21.1% | Potency [6] > 46 µM | outcome [7] | Potency [8] | Potency [14] | activity change, negative = inhibition [11] 2.85% | Potency [12]
active: Potency [3] 1 µM | Potency [13] 3.98 µM

CS(=O)(=O)N1CCC2(CCCN(C(=O)Nc3cccc(C#N)c3)C2)CC1
21%: max response [11, 17]
inactive: Potency [1] > 11.4 µM | activity change, negative = inhibition [2] 2.54% | Potency [3] | activity change, negative = inhibition [4] 1.96% | activity, negative = inhibition [5] 1.15% | Potency [6] > 46 µM | outcome [7] | Potency [8] | Potency [13] | activity change, negative = inhibition [11] 6.12% | Potency [12]
14.7%: max response [11, 16]

O=C(c1cccc(F)c1)N1CCC[C@@]2(CCN(c3ccncc3)C2)C1
29.4%: max response [11, 17]
active: Potency [14] 0.316 µM
20%: max response [11, 16]
inactive: Potency [1] > 11.4 µM | activity change, negative = inhibition [2] -0.222% | Potency [3] | activity change, negative = inhibition [4] -14.9% | activity, negative = inhibition [5] -5.12% | Potency [6] > 46 µM | outcome [7] | Potency [8] | Potency [13] | activity change, negative = inhibition [11] 6.94% | Potency [12]

O=C(c1cc(C(F)(F)F)cc(C(F)(F)F)c1)N1CCC[C@@]2(CCN(Cc3nccs3)C2)C1
26%: max response [11, 16]
inactive: Potency [1] > 11.4 µM | activity change, negative = inhibition [2] 4.84% | activity change, negative = inhibition [4] -21.5% | activity, negative = inhibition [5] -3.68% | Potency [6] > 46 µM | outcome [7] | Potency [8] | Potency [13] | activity change, negative = inhibition [11] 1.58% | Potency [12]
28.9%: max response [11, 17]
active: Potency [3] 20 µM | Potency [14] 3.16 µM

Cc1noc(C)c1C(=O)N1CCC[C@@]2(CCN(C(=O)Nc3cccc(F)c3)C2)C1
active: Potency [14] 5.01 µM
8.32%: max response [11, 16]
inactive: Potency [1] > 11.4 µM | activity change, negative = inhibition [2] -2.75% | Potency [3] | activity change, negative = inhibition [4] 9.58% | activity, negative = inhibition [5] 8.15% | Potency [6] > 46 µM | outcome [7] | Potency [8] | Potency [13] | activity change, negative = inhibition [11] 3.82% | Potency [12]
13.6%: max response [11, 17]

CS(=O)(=O)N1CCC2(CCCN(c3ccncc3)C2)CC1
inactive: Potency [1] > 11.4 µM | activity change, negative = inhibition [2] 10.1% | Potency [3] | activity change, negative = inhibition [4] -14.2% | activity, negative = inhibition [5] -2.99% | Potency [6] > 46 µM | outcome [7] | Potency [8] | activation [15] 20.8% | activity change, negative = inhibition [11] 4.5% | Potency [12]
active: Potency [9] 0.0794 µM | Potency [10] 1.26 µM
17.1%: max response [11, 16]
26.8%: max response [11, 17]

O=C(c1csnn1)N1CCC2(CC1)CN(c1ccccn1)C2
inactive: Potency [1] > 11.4 µM | activity change, negative = inhibition [2] -7.48% | Potency [3] | activity change, negative = inhibition [4] -19.4% | activity, negative = inhibition [5] -1.49% | Potency [6] > 46 µM | outcome [7] | Potency [8] | Potency [14] | activity change, negative = inhibition [11] 4.89% | Potency [12]
22.2%: max response [11, 17]
15.6%: max response [11, 16]
active: Potency [13] 25.1 µM

FC(F)(F)c1cc(CN2CCCC3(CCNCC3)C2)cc(C(F)(F)F)c1
2.14%: max response [11, 17]
-0.613%: max response [11, 16]
active: Potency [14] 7.94 µM
inactive: Potency [1] > 11.4 µM | activity change, negative = inhibition [2] 2.64% | Potency [3] | activity change, negative = inhibition [4] -4.7% | activity, negative = inhibition [5] 1.59% | Potency [6] > 46 µM | outcome [7] | Potency [8] | Potency [13] | activity change, negative = inhibition [11] 0.357% | Potency [12]

O=C(c1cccc(F)c1)N1CCC[C@@]2(CCN(Cc3nccs3)C2)C1
active: Potency [3] 12.6 µM | Potency [14] 7.94 µM | Potency [10] 2.51 µM
22.4%: max response [11, 17]
inactive: Potency [1] > 11.4 µM | activity change, negative = inhibition [2] 2.29% | activity change, negative = inhibition [4] 7.56% | activity, negative = inhibition [5] -0.114% | Potency [6] > 46 µM | outcome [7] | Potency [8] | Potency [13] | activity change, negative = inhibition [11] 3.24% | Potency [12]
16.4%: max response [11, 16]

COc1ccc(NC(=O)N2CC[C@@]3(CCCN(C(=O)c4cccn4C)C3)C2)cc1
12%: max response [11, 16]
inactive: Potency [1] > 11.4 µM | activity change, negative = inhibition [2] -0.362% | Potency [3] | activity change, negative = inhibition [4] 4.79% | activity, negative = inhibition [5] 8.48% | Potency [6] > 46 µM | outcome [7] | Potency [8] | Potency [13] | activity change, negative = inhibition [11] 2.71% | Potency [12]
14.4%: max response [11, 17]

COc1ccc(C(=O)N2CCC3(CC2)CN(Cc2ccc(C#N)cc2)C3)cc1
inactive: Potency [1] > 11.4 µM | activity change, negative = inhibition [2] 11% | Potency [3] | activity change, negative = inhibition [4] -0.922% | activity, negative = inhibition [5] 8.44% | Potency [6] > 46 µM | outcome [7] | Potency [8] | Potency [13] | activity change, negative = inhibition [11] -3% | Potency [12]
11.7%: max response [11, 17]
13.1%: max response [11, 16]
